TrxR1 inh: rat TrxR1 inhibition | O89049 | recombinant rTrxR1, NADPH fluorescence consumption, selenite substrate | 1% of 390,000 active | Potency, µM (series often up to 114 µM), without a hit: at the top dose activity change, negative = inhibition, actives largely listed as inhibitors | AID 588453; also: % is scaled to controls: 0 for no effect and ±100 for the full control effect; nearly all actives have a fitted effect of over 65% in size
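Rat TrxR1 (90 nM in the dispensed reagent) was pre-reduced with 400 uM NADPH for 5 min at room temperature, then incubated with compound for 15 min. After 400 uM selenite was added, NADPH fluorescence (Ex 340/Em 450 nm) was followed for 8 min.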
Nrf2 ARE act: activators of Nrf2 (ARE) signaling. Potency, µM (highest dose often 46.1 µM), without a hit: at the highest dose activation, usual class: activators. 0.31% of 410,000 active. AREc32 ARE-luciferase reporter (MCF7-derived line), luminescence, 24 h; also: % of control where 0% means no effect; nearly all actives have a fitted effect of over 65% in size
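Quantitative high-throughput format: AREc32 reporter cells, 1000 per well, received compound by pin transfer and were incubated 24 hr at 37 deg C, 5% CO2, before Steady-Glo luminescence detection.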
TrxR1 substrate: rat thioredoxin reductase 1 substrate activity. O89049. purified TrxR1 substrate turnover, NADPH consumption readout. Potency, µM (top dose mostly 114 µM), for inactives: top-dose activity change, negative = substrate turnover. 0.01% of 390,000 active; also: % is scaled to controls: 0 for no effect and ±100 for the full control effect; nearly all actives have a fitted effect of over 50% in size
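Rat TrxR1, dispensed at 90 nM, was prereduced with 400 uM NADPH (final) for 5 min at ~22 deg C, then incubated with compound 15 min before 400 uM selenite. A first-read NADPH fluorescence drop versus no-compound background flagged substrates.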
Nrf2 block: inhibitors of Nrf2 signaling; 2.1% of 360,000 active; AID 504444; Potency, µM (highest dose often 46 µM), inactives show top-dose activity change, negative = inhibition, most hits filed as inhibitors; A549 ARE-Fluc reporter, luciferase luminescence, 18-24 h; also: % is scaled to controls: 0 for no effect and ±100 for the full control effect; nearly all actives have a fitted effect of over 60% in size
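Quantitative HTS in A549 cells stably bearing an antioxidant response element-firefly luciferase construct. Inhibition of Nrf2-driven transcription was scored by luminescence after 18-24 h of compound exposure at 37 °C.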
GALK inhibitor: galactokinase (human) inhibition; P51570; Purified GALK, Kinase-Glo residual ATP luminescence; Potency, µM (titrated, usually from 57.5 µM), inactives show top-dose activity change, negative = inhibition, hits mostly inhibitors; 0.007% of 270,000 active; AID 1868; also: % is scaled to controls: 0 for no effect and ±100 for the full control effect
Target sequence (P51570 whole entry, looked up): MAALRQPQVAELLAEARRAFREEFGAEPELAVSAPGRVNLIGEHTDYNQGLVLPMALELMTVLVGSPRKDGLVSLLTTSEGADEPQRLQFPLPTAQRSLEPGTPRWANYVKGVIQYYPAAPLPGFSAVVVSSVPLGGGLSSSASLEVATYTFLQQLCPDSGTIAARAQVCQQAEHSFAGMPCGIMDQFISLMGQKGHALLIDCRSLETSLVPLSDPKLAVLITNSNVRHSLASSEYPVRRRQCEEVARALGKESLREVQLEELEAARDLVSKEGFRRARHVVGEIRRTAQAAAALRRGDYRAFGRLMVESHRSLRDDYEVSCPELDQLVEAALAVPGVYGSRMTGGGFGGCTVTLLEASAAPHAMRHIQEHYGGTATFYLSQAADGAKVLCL
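ATP-depletion format; final 35 uM ATP, 100 uM D-galactose, 5 nM enzyme; pH 8.0 HEPES/Mg2+ buffer; 60 min RT; luminescence read 10 min after detection reagent.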
A549 viability: counter-screen for Nrf2 inhibitors: cytotoxicity in A549 cells | 0.16% of 390,000 active | A549 ARE-Fluc cells, CellTiter-Fluor viability, 18-24 h | Potency, µM (highest dose often 46 µM), inactives show at the highest dose activity change, negative = cytotoxicity, hits mostly inhibitors | AID 504648; also: % is scaled to controls: 0 for no effect and ±100 for the full control effect
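A549 ARE-Fluc cells in 5% FBS OPTI-MEM, 5000 cells/well, rested 2 h then exposed to compounds in concentration-response for 18-24 h at 37 °C. Viability by CellTiter-Fluor fluorescence (Ex 405/Em 525) after 30 min; luciferase luminescence (BugLite, 15 min, RT) read afterwards.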
* marks the source's active call; other numbers are inactive results; ? = inconclusive; / = no result given; [ ] = dose if it differs, or a comment. Most compounds without a hit are left out; they make up all but 3% or so of the library. Calls follow the shape of the dose curve; as a rule, active = well fitted curve in the direction sought with a large enough effect; inconclusive = small, poorly fitted or top-dose-only effect, or another doubt; inactive = no such curve, though single readings can be large; an effect the other way counts as inactive or inconclusive. Potency is read from the fitted curve at half-maximal effect.

SMILES	TrxR1 inh	Nrf2 ARE act	TrxR1 substrate	Nrf2 block	GALK inhibitor	A549 viability
O=C(/C=C/c1ccccc1Cl)c1cccnc1	7.08µM*	11.5%	1.9%	-12.8%	-0.1%	-2.4%
CC(=O)N1CCN(c2ccc(NC(=O)c3ccc(N4CCCC4)c([N+](=O)[O-])c3)cc2Cl)CC1	5.8%[57.1 µM]	0.2%	-6.2%	23.1µM*	-0.4%	-14.1%
COc1ccc(N/N=C(/C(C)=O)N2CCCc3ccccc32)cc1	-4.0%	0.4%	1.9%[57.1 µM]	6.51µM*	-0.6%	-7.7%
COc1cc2c(cc1NC(=O)CSc1nnc(Cc3cccs3)n1Cc1ccco1)oc1ccccc12	14.1µM*	5.3%	1.6%[57.1 µM]	/	-1.7%	?
COc1ccc(C(=O)N(Cc2ccccc2)Cc2ccccc2)c(O)c1	/	/	/	?	/	-2.5%
COc1ccccc1NS(=O)(=O)c1cccc(C(=O)N/N=C/c2c(C)nn(-c3ccccc3)c2N2CCCC2)c1	-16.9%	3.3%	-0.9%	18.4µM*	2.5%	-2.0%
Cc1[nH]c2ccccc2c1C(=O)CNc1ccc(Br)cc1	12.4%	/	4.7%	/	/	/
CC1(C)Cc2c(sc3ncnc(N)c23)CO1	14.9%	0.4%	6.3%	-19.8%	-3.4%	-6.1%
Cc1cc(NS(=O)(=O)c2ccc3c(c2)CCC(=O)N3)ccc1F	/	/	/	?	/	-2.7%
COC(=O)c1cccc(CN2C(=O)SC(Nc3ccc(C)cc3)C2=O)c1 (configuration not stated)	-22.1%	0.2%	-9.4%	9.4%	3.9%	7.9%
O=C(c1ccc(CSc2nc3ccncc3n2Cc2cccc(F)c2)cc1)N1CCCCC1	1.4%	-0.5%	1.3%	23.1µM*	/	-12.3%
Cc1cccc(NC(=O)CSc2ccc(-c3ccccn3)nn2)c1	-1.7%	0.3%	2.3%	?	/	-5.3%
COc1cccc(C(=O)Nc2nc(-c3ccc(S(=O)(=O)N4CCOCC4)cc3)cs2)c1	28.0%[57.1 µM]	0.5%	13.4%	13µM*	1.1%	-18.4%
COc1ccc(S(=O)(=O)c2cnc3ccccc3n2)cc1	?	17.8µM*	-0.7%	-3.0%	11.3%	-3.1%
CCN(CC)c1ccc(/C=C2\SC(=O)N(C(C)C)C2=O)o1	3.98µM*	?	-19.4%[57.1 µM]	-1.3%	-4.0%	?
Cc1sc2ccccc2[n+]1CCCC[n+]1c(C)sc2ccccc21	172.8%	/	16.7%	/	/	/
O=C(OCn1ncc(Br)c(Br)c1=O)c1ccccc1Cl	?	?	7.2%	?	-9.1%	?
CNc1oc(-c2ccccc2F)nc1S(=O)(=O)c1ccc(C)cc1	?	2.9%	6.4%	25.9µM*	-0.9%	-11.0%
COc1ccccc1N1CCN(C(=O)/C=C/c2ccco2)CC1	39.8µM*	13.6%	-7.4%	19.4%	0.8%	-4.2%
CN(C)CCNC(=O)c1ccc(-n2c(-c3ccccc3)cc3c2CCCCC3)cc1	9.0%	?	0.8%[11.4 µM]	?	/	-6.2%
O=C1c2cccc3c([N+](=O)[O-])ccc(c23)C(=O)N1c1ccccn1	?	0.3%	-7.4%	?	-5.9%	6.8%
NS(=O)(=O)c1ccc(NC(=O)COC(=O)C23CC4CC(CC(C4)C2)C3)cc1	-14.0%	-0.1%	-16.5%	9.7%	-1.1%	-0.1%
CCOC(=O)C1(Cc2cccc(OC)c2)CCCN(C(=O)c2ccc(OC)o2)C1 (configuration not stated)	50.1µM*	3.6%	3.8%	?	-6.3%	-2.9%
COc1ccc(CNc2ncc(-c3ccc(F)cc3)n2C)c2ccccc12	9.3%	-1.9%	7.1%	20.6µM*	0.8%	-0.4%
COc1ccc(C2=NS(=O)(=O)N(C)C(C(=O)NCc3ccccc3)=C2)cc1OC	-0.8%[57.1 µM]	0.4%	-3.5%[57.1 µM]	-11.7%	/	-18.6%
SMILES	TrxR1 inh	Nrf2 ARE act	TrxR1 substrate	Nrf2 block	GALK inhibitor	A549 viability
COc1ccc(-c2nc3cc(NC(=O)COc4ccccc4C)ccc3o2)cc1	39.6%	-0.9%	40.5%	-10.0%	/	-15.0%
COc1ccc(NC(=O)CCCS(=O)(=O)c2nc(-c3ccc(OC)c(OC)c3)cc(C(F)(F)F)n2)cc1OC	25.1µM*	?	-4.6%	-7.1%[9.27 µM]	/	-13.9%
O=C(N/N=C/c1ccncc1)c1ccccc1[N+](=O)[O-]	13.0%[57.1 µM]	0.6%	-22.1%[57.1 µM]	20.2%	0.0%	11.7%
CCOC(=O)c1ccc(NS(=O)(=O)c2cc(-c3onc(C)c3C)ccc2C)cc1	-3.2%[57.1 µM]	0.9%	-2.9%[57.1 µM]	20.6µM*	/	-9.3%
Cc1c(Cl)sn(-c2ccc(Cl)cc2)c1=O	5.01µM*	0.1%	-11.6%	25.9µM*	-1.7%	?
CCc1ccc(NC(=O)CSc2ccc(-c3ccccn3)nn2)cc1	10.7%	5.7%	-5.6%	20.6µM*	8.7%	?
COc1cc(C(=O)Nc2ccc(-c3nc4cc(C)ccc4o3)c(O)c2)cc(OC)c1OC	142.2%	0.0%	195.5%	20.6µM*	-1.4%	-16.4%
CN(Cc1ccccc1)C(=O)c1ccc2c(c1)N(Cc1ccc(Cl)cc1)C(=O)c1ccccc1S2=O (configuration not stated)	13.3%	0.4%	0.0%	20.6µM*	/	-29.1%
O=C(COc1ccccc1F)Nc1nnc(S(=O)(=O)N2CCCCCC2)s1	28.6%	0.7%	7.3%[11.4 µM]	?	/	11.5%
CC(C)Nc1cccc(S(=O)(=O)N2CCCN(S(=O)(=O)c3ccc4c(c3)OCCO4)CC2)c1	/	/	/	?	/	-2.8%
COc1ccc(C(=O)NCCn2cc(SCc3c(F)cccc3Cl)c3ccccc32)cc1	12.5%	0.2%	0.1%	?	/	?
CNC(=O)c1cnn2c(C)cc(C)nc12	/	/	/	-25.0%	/	-11.4%
CC(NC(=O)COC(=O)c1c[nH]c2ccccc12)c1ccccc1 (configuration not stated)	-7.3%[57.1 µM]	1.9%	-3.3%	20.6µM*	/	-17.3%
O=C(NCc1ccc2c(c1)OCO2)C(=O)NCC1OCCN1S(=O)(=O)c1ccc(Br)cc1 (configuration not stated)	9.0%	0.9%	-1.8%	?	0.5%	-0.6%
CSCCC(NC(C)=O)C(=O)Oc1ccc2c3c(c(=O)oc2c1)CCCC3 (configuration not stated)	50.1µM*	2.5%	583.0%	-4.3%	-0.5%	2.5%

From PubChem BioAssay
